Structures are written as SMILES. Results filed as inconclusive are left out. A call without a number means that no potency is given here. Activity calls are given as the source filed them. Calls follow the shape of the dose curve; as a rule, active = well fitted cell-killing curve with a large enough effect; inconclusive = small, poorly fitted or top-dose-only effect, or effect the other way; inactive = flat fitted curve, though single readings scatter.

The nature of the assay: Compound cytotoxicity measured by an ATP content assay as a counter-screen for lead compounds in human astrocytoma cell line (SNB-19). The note with it: SNB-19 astrocytoma viability, ATP luminescence; series mostly up to 46.1 µM. The essentials:
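Cell viability was measured as ATP content by luminescence in SNB-19 astrocytoma cells in RPMI 1640 with 10% FBS. Compounds were incubated for set times such as 6, 24 or 72 h, and cytotoxicity was expressed as percent inhibition.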
With `Cc1c(NC(=O)c2ccc(C(C)(C)C)cc2)cccc1-c1cn(C)c(=O)c(Nc2ccc(C(=O)N3CCOCC3)cc2)n1`, the Potency entry was “inactive”.

As for `O=C(Nc1ncc([N+](=O)[O-])s1)c1cccs1`, the Potency result is “inactive”.

Regarding `C[C@@H](N)c1ccc(C(=O)Nc2ccnc3[nH]ccc23)cc1`, the Potency result was “inactive”.

Regarding `O=C(/C=C/c1ccccc1)NCCO`, the Potency result was “inactive”.

For `O=C1c2ccccc2C(=O)c2c(NCCc3ccc(O)cc3)ccc(NCCc3ccc(O)cc3)c21`, the Potency result was “inactive”.

Consider `O=C(Nc1cc2cc[nH]c2cn1)c1ccccc1`, for which the Potency is 0.388 µM (active).

In the case of `CC(C(=O)O)c1ccc(-c2ccccc2)c(F)c1` (stereo not drawn), the Potency result is “inactive”.

Take `Cc1oncc1C(=O)Nc1ccc(C(F)(F)F)cc1`: the Potency entry is “inactive”.

With `CC(C)(C)COc1ccc(-n2cc(C(=O)O)cn2)cc1C#N`, the Potency entry is “inactive”.

Regarding `COc1ccc2nc(NC(=O)Nc3ccccc3)sc2c1`, the Potency is 19.5 µM (active).

Take `CN1CCN(c2cc3c(nn2)Oc2ccccc2N3C)CC1`: the Potency entry is “inactive”.

On to `CN(C)c1cc(NC(=O)CNC(C)(C)C)c(O)c2c1C[C@@H]1C[C@H]3[C@H](N(C)C)C(=O)C(C(N)=O)=C(O)[C@@]3(O)C(=O)C1=C2O`, for which the Potency entry is “inactive”.

In the case of `Cc1ccc(C(=O)c2ccc(CC(=O)O)n2C)cc1`, the Potency result is “inactive”.

For `O=C(Nc1ccc(OC(F)(F)F)cc1)c1sccc1NCc1ccnc2ccccc12`, the Potency entry was “inactive”.

As for `CCN1/C(=C/C=C/c2sc3ccccc3[n+]2CC)Sc2ccccc21`, the Potency entry is “inactive”.

As to `CCC(C)SSc1ncc[nH]1` (stereo not drawn), the Potency entry is “inactive”.

In the case of `CN(C)CCCSc1ccccc1NC(=O)/C=C/c1ccccc1`, the Potency result was “inactive”.

As to `CN(C)c1ccc2cc(C(=O)N[C@@H](CCCN=C(N)CCl)C(=O)NCc3ccccc3)ccc2c1`, the Potency entry is “inactive”.
